The results in this text go back to PubChem BioAssay (EPA / NIEHS).

SMILES strings stand for the structures. The source made the active and inactive calls. The calls were made as follows: active = hit-call score of the fitted dose curve at least 0.9, where 1 is the maximum; inactive = score below 0.9.

The first experiment in a line: ATG_M_32_CIS: Attagene CIS-FACTORIAL HepG2 Assay for M32 Transcription Factor (Internal Marker) (AID 2282949).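 Also: background control marker of the multiplexed CIS panel rather than a real target.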 The conditions noted are these: HepG2 Attagene cis-factorial M32 reporter, mRNA; actives raise or lower the signal. The essentials: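 Internal background marker read-out: RT-PCR/capillary electrophoresis fluorescence of reporter transcripts from transiently transfected HepG2 cells after 24 h chemical exposure. Activity fitted bidirectionally relative to DMSO negative control.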
Consider `O=C1O[C@@H]2[C@@H](O)[C@H](O)O[C@@H]2[C@H]1O`, for which the result was inactive.

Regarding `NCCCN1CCOCC1`, the compound was classed as inactive.

Turning to `CCCCCCCCCCCCCC(=O)O`, the call was inactive.

In the case of `BrC1CCC(Br)C(Br)CCC(Br)C(Br)CCC1Br` (centres undefined), the result was inactive.

As to `CC1CCC(C(C)(C)O)CC1` (centres undefined), the call was inactive.

Take `CC1CCC2CC1C2(C)C` (centres undefined): the result was inactive.

For `COC(=O)C1=C(C)NC(C)=C(C(=O)OCCN(C)Cc2ccccc2)C1c1cccc([N+](=O)[O-])c1` (centres undefined), the compound was classed as inactive.

Take `C[Si](O[Si](C)(C)C)O[Si](C)(C)C`: the compound was called inactive.

With `C=CCOC(=O)CCC1CCCCC1`, the outcome was inactive.

As to `O=Cc1ccc(F)cc1`, the call was inactive.

For `CC(CCO)CCc1ccccc1` (centres undefined), the outcome was inactive.

For the compound `CC1=CCC2C(C1)C2(C)C` (centres undefined), the compound was classed as inactive.

`COC(C(=O)O)c1ccccc1` (centres undefined): the compound was called inactive.

On to `OCc1cccnc1`, for which the outcome was inactive.

As to `Clc1cccc(Cl)n1`, the compound was classed as inactive.

As to `COc1ccc(OC)c(OC)c1`, the call was inactive.

As to `CC(C)=CCCC(C)CC=O` (centres undefined), the compound was classed as inactive.

Take `CC(C)(Oc1ccc(CCNC(=O)c2ccc(Cl)cc2)cc1)C(=O)O`: the compound was called inactive.

Consider `Nc1ccc(F)c([N+](=O)[O-])c1`, for which the compound was called inactive.

Regarding `Cc1cccc(C)c1C`, the compound was classed as inactive.

In the case of `COc1c(Cl)c(Cl)c(Cl)c(Cl)c1Cl`, the outcome was inactive.

Regarding `Cc1c(N(C)C)c(=O)n(-c2ccccc2)n1C`, the compound was classed as inactive.

In the case of `CC(C)=CCC[C@H](C)CC=O`, the call was inactive.

With `O=C1c2ccccc2C(=O)N1SC1CCCCC1`, the AC50 was 189 µM (active).

Take `CCCCC/C=C/C=C/C=O`: the call was inactive.

In the case of `CCCCNC(=O)NS(=O)(=O)c1ccc(C)cc1`, the compound was called inactive.

Regarding `CC(=O)C(C)=O`, the compound was classed as inactive.

For the compound `O=C(O)c1snc(Cl)c1Cl`, the result was inactive.

Regarding `CC(=O)O[C@]1(C(C)=O)CC[C@H]2[C@@H]3C[C@H](C)C4=CC(=O)CC[C@]4(C)[C@H]3CC[C@@]21C`, the outcome was inactive.

For the compound `COc1cccc(OC)c1`, the compound was called inactive.

Regarding `C=C(C)C(=O)OCCOC(=O)CC(C)=O`, the compound was classed as inactive.

The next experiment in a line: ATG_M_06_CIS: Attagene CIS-FACTORIAL HepG2 Assay for M06 Transcription Factor (Internal Marker) (AID 2282950). The conditions noted are these: HepG2 Attagene CIS-FACTORIAL M06 internal marker reporter; actives raise or lower the signal. The essentials: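 Cells (HepG2, transiently carrying cis-driven reporter units) receive chemical for 24 h before RNA isolation. Reporter cDNA is PCR-amplified, FAM-labelled by primer extension, HpaI-digested and sized on a capillary analyser.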
Take `O=C1O[C@@H]2[C@@H](O)[C@H](O)O[C@@H]2[C@H]1O`: the result was inactive.

With `NCCCN1CCOCC1`, the result was inactive.

For the compound `CCCCCCCCCCCCCC(=O)O`, the outcome was inactive.

In the case of `CCCC(=O)C(C)=O`, the result was inactive.

With `COC(=O)c1ccc(C)cc1`, the compound was called inactive.

Take `CNC(=O)Oc1ccc2c(c1)[C@]1(C)CCN(C)[C@@H]1N2C`: the compound was called inactive.

As for `BrC1CCC(Br)C(Br)CCC(Br)C(Br)CCC1Br` (centres undefined), the call was inactive.

On to `CC1CCC(C(C)(C)O)CC1` (centres undefined), for which the compound was called inactive.

In the case of `CC1CCC2CC1C2(C)C` (centres undefined), the call was inactive.

In the case of `CCCC(=O)c1cc(O)c(O)cc1O`, the compound was classed as inactive.

Take `COC(=O)C1=C(C)NC(C)=C(C(=O)OCCN(C)Cc2ccccc2)C1c1cccc([N+](=O)[O-])c1` (centres undefined): the result was inactive.

For the compound `C[Si](O[Si](C)(C)C)O[Si](C)(C)C`, the compound was classed as inactive.

Consider `C=CCOC(=O)CCC1CCCCC1`, for which the compound was classed as inactive.

Consider `O=Cc1ccc(F)cc1`, for which the compound was called inactive.

Turning to `O=C(O)CCCCCCCCCCC(=O)O`, the call was inactive.

Regarding `CC(CCO)CCc1ccccc1` (centres undefined), the compound was classed as inactive.

Regarding `CC1=CCC2C(C1)C2(C)C` (centres undefined), the compound was classed as inactive.

Turning to `COC(C(=O)O)c1ccccc1` (centres undefined), the compound was called inactive.

Take `OCc1cccnc1`: the result was inactive.

Regarding `Clc1cccc(Cl)n1`, the compound was called inactive.

As to `COc1ccc(OC)c(OC)c1`, the compound was classed as inactive.

As to `CC(C)=CCCC(C)CC=O` (centres undefined), the outcome was inactive.

`CC(C)(Oc1ccc(CCNC(=O)c2ccc(Cl)cc2)cc1)C(=O)O`: the outcome was inactive.

For `Nc1ccc(F)c([N+](=O)[O-])c1`, the compound was classed as inactive.

Take `CC(CC(C)(C)C)CC(C)(C)CC(C)(C)C` (centres undefined): the compound was called inactive.

In the case of `Cc1cccc(C)c1C`, the result was inactive.

As for `COc1c(Cl)c(Cl)c(Cl)c(Cl)c1Cl`, the outcome was inactive.

On to `Cc1c(N(C)C)c(=O)n(-c2ccccc2)n1C`, for which the result was inactive.

`CC(C)=CCC[C@H](C)CC=O`: the result was inactive.

In the case of `O=C1c2ccccc2C(=O)N1SC1CCCCC1`, the result was inactive.

On to `CCCCC/C=C/C=C/C=O`, for which the call was inactive.

Take `CCCCNC(=O)NS(=O)(=O)c1ccc(C)cc1`: the result was inactive.

On to `CC(=O)C(C)=O`, for which the result was inactive.

For the compound `O=C(O)c1snc(Cl)c1Cl`, the compound was classed as inactive.

In the case of `NCCOCCO`, the result was inactive.

Consider `CC(=O)O[C@]1(C(C)=O)CC[C@H]2[C@@H]3C[C@H](C)C4=CC(=O)CC[C@]4(C)[C@H]3CC[C@@]21C`, for which the outcome was inactive.

`COc1cccc(OC)c1`: the result was inactive.

For the compound `C=C(C)C(=O)OCCOC(=O)CC(C)=O`, the compound was classed as inactive.
